{"source": "PubChem BioAssay (NCATS)", "note": "Results filed as inconclusive are left out. Entries that show only a call come without a potency. Values without a mark were called inactive. Active and inactive are the calls of the source. Calls come from the whole dose curve; as a rule, active = well fitted cell-killing curve with a large enough effect; inconclusive = small, poorly fitted or top-dose-only effect, or effect the other way; inactive = flat fitted curve, though single readings scatter."}
{"test_system": "JEG-3", "experiment": "Primary qHTS to identify gynecologic anti-cancer compounds using libraries of approved drugs and bioactive compounds (AID 1345084); note: nearly all actives have a fitted effect of over 55% in size", "conditions": "Gynecologic cancer cell panel viability, ATPlite luminescence, 48 h; series mostly up to 57.5 µM", "how_it_was_run": "(§1)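 Cells, 1,000 per well, were allowed to settle for 16 h at 37 C before compound addition. Five concentrations were tested for 48 h, and viability was read by ATPlite luminescence after 15 min at room temperature.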"}
{"molecule": "COc1ccc(S(=O)(=O)Nc2cc(Cl)cc(Cl)c2OC)cc1N1CCNCC1", "Potency": "inactive"}
{"molecule": "CC(=O)O[C@H]1[C@@]2(O)C[C@H](C)[C@H](OC(=O)c3ccccc3)[C@@H]2[C@@H](OC(=O)CO)[C@]2(OC(C)=O)C[C@H]3C(=O)C(C)(C)C[C@@H]3[C@@]1(C)[C@H]2OC(C)=O", "Potency": "inactive"}
{"molecule": "COc1ccc2cc(-c3cc(-c4cc(Cl)cc(Cl)c4)nn3C(C)c3ccc(C(=O)NCCC(=O)O)cc3)ccc2c1", "note": "(centres undefined)", "Potency": "inactive"}
{"molecule": "CCCCC1CCC(c2nc(-c3ccncc3)no2)CC1", "note": "(centres undefined)", "Potency": "inactive"}
{"molecule": "CC(C)CCCCC(=O)N[C@@H](CO)C(=O)N[C@@H](CC(C)C)C(=O)[C@@]1(CO)CO1", "Potency": "inactive"}
{"molecule": "COc1ccc(NC(=O)c2ccc(-c3ccc(C(=N)N)cc3C)cc2)cc1N1CCN(C)CC1", "Potency": "inactive"}
{"molecule": "CC(C)(Cc1nc(-c2ccc(O)cn2)no1)C(=O)NC1=C(C(=O)O)CCCC1", "Potency": "inactive"}
{"molecule": "CCCN(CCc1ccsc1)C1CCc2c(O)cccc2C1", "note": "(centres undefined)", "Potency": "inactive"}
{"molecule": "CCn1c(=O)n([C@H]2CCCN(c3nccc(-c4cc5ccccc5o4)n3)C2)c2ccccc21", "Potency": "inactive"}
{"molecule": "CC(=O)OC1CC(C)(C(=O)O)CC2C3=CC(=O)C4C5(C)CCC(OC6OC(C(=O)O)C(O)C(O)C6OC6OC(C(=O)O)C(O)C(O)C6O)C(C)(C)C5CCC4(C)C3(C)CCC12C", "note": "(centres undefined)", "activity change, negative = cytotoxicity": "5.64% [at 11.6 µM]"}
{"molecule": "COC1=CC(=O)C=C(C)C12Oc1c(Cl)c(OC)cc(OC)c1C2=O", "note": "(centres undefined)", "Potency": "inactive"}
{"molecule": "O=C(Nc1ccn(Cc2ccc(O)cc2C(F)(F)F)n1)c1c(F)cccc1F", "Potency": "inactive"}
{"molecule": "Cc1cccc(N2CCN(C(=O)c3cc(S(=O)(=O)N(C)C)ccc3N3CCCC3)CC2)c1C", "Potency": "inactive"}
{"molecule": "COC(=O)c1ccnc(-c2cc(C(=O)Nc3ccc(C4(N)CC4)cc3)ccn2)c1", "Potency": "inactive"}
{"molecule": "COc1ccc(CCO[C@@H]2O[C@H](CO[C@H]3OC[C@](O)(CO)[C@H]3O)[C@@H](OC(=O)/C=C/c3ccc(O)c(O)c3)[C@H](O[C@@H]3O[C@@H](C)[C@H](O)[C@@H](O)[C@H]3O)[C@H]2O)cc1OC", "Potency": "inactive"}
{"molecule": "CC(C)(C)c1ccc(C(=O)Nc2cn3cc(-n4ccnc4)ccc3n2)cc1", "Potency": "inactive"}
{"molecule": "C[C@@H](NC(=O)C(=O)c1c[nH]c2ccc([N+](=O)[O-])cc12)c1ccccc1", "Potency": "inactive"}
{"molecule": "COc1ccc(NC(=O)c2ccc(-c3ccc(-c4nnc(C)o4)cc3C)cc2)cc1N1CCN(C)CC1", "Potency": "inactive"}
{"molecule": "CC(C)Nc1nc(Nc2ccccc2)nc(-c2ccccc2)n1", "Potency": "inactive"}
{"molecule": "O=C(NCCCNc1nc(Nc2cccc(CN3CCOCC3)c2)ncc1C1CC1)C1CCC1", "Potency": "inactive"}
{"molecule": "Cc1cc2c(N3CCCC3)nc(N3CCCC3)nc2n1C", "Potency": "inactive"}
{"molecule": "Cc1cc(OCCCS(C)(=O)=O)cc(C)c1-c1cccc(COc2ccc(C3=CC(=O)NS3=O)cc2)c1", "note": "(centres undefined)", "Potency": "inactive"}
{"molecule": "O=C(c1cc(Cc2n[nH]c(=O)c3ccccc23)ccc1F)N1CCCNCC1", "Potency": "inactive"}
{"molecule": "CCCOc1ccc(S(=O)(=O)N2CCN(CCO)CC2)cc1-c1nc2c(CCC)cn(CC)c2c(=O)[nH]1", "Potency": "inactive"}
{"molecule": "CN1CCN(C2=Nc3ccccc3Nc3ccc(OS(=O)(=O)C(F)(F)F)cc32)CC1", "Potency": "inactive"}
{"molecule": "CCOc1ccc(CCNC(=O)c2cc3sc(Cl)cc3n2C)cc1OCC", "Potency": "inactive"}
{"molecule": "NS(=O)(=O)c1ccc(NC(=O)Nc2ccc(F)cc2)cc1", "Potency": "inactive"}
{"molecule": "O=C(Nc1cccnc1)c1cc(-c2ccnc(F)c2)ccc1OCc1ccccc1", "Potency": "inactive"}
{"molecule": "Cc1cc(C)c(-n2cc(C)c3c(Cl)nc(C)nc32)c(C)c1", "Potency": "inactive"}
{"molecule": "Cc1cc(C)c(S(=O)(=O)n2cc(C)cc2C)c(C)c1", "Potency": "inactive"}
{"molecule": "O=C(c1ccc(OC(F)F)c(C#Cc2ccccn2)c1)N1Cc2cccnc2C1", "Potency": "inactive"}
{"molecule": "CC1=C(C(=O)Nc2cc(Cl)ccc2Cl)C(c2ccco2)C2=C(CCCC2=O)N1", "note": "(centres undefined)", "Potency": "inactive"}
{"molecule": "CC[C@H](C)/C=C(C)/C=C/C1=CC2=CC(=O)[C@]3(C)OC(=O)[C@@H](C(C)=O)[C@@H]3C2=CO1", "Potency": "inactive"}
{"molecule": "C=C1C(=O)O[C@@H]2[C@H]1CC[C@H](C)[C@]1(CCC(=O)O1)C2(C)O", "note": "(some centres undefined)", "Potency": "inactive"}
{"molecule": "CN1CCN(c2ccc(-c3cccc(CN4CCOCC4)c3)cc2NC(=O)c2c[nH]c(=O)cc2C(F)(F)F)CC1", "Potency": "inactive"}
{"molecule": "CC(C)OC(=O)N1CCC(Oc2ncnc3c2cnn3-c2ccc(S(C)(=O)=O)cc2F)CC1", "Potency": "inactive"}
{"test_system": "OV90", "experiment": "Primary qHTS to identify gynecologic anti-cancer compounds using libraries of approved drugs and bioactive compounds (AID 1345084); note: nearly all actives have a fitted effect of over 55% in size", "conditions": "Gynecologic cancer cell panel viability, ATPlite luminescence, 48 h; series mostly up to 57.5 µM", "how_it_was_run": "as §1"}
{"molecule": "COc1ccc(S(=O)(=O)Nc2cc(Cl)cc(Cl)c2OC)cc1N1CCNCC1", "Potency": "inactive"}
{"molecule": "CC(=O)O[C@H]1[C@@]2(O)C[C@H](C)[C@H](OC(=O)c3ccccc3)[C@@H]2[C@@H](OC(=O)CO)[C@]2(OC(C)=O)C[C@H]3C(=O)C(C)(C)C[C@@H]3[C@@]1(C)[C@H]2OC(C)=O", "Potency": "inactive"}
{"molecule": "COc1ccc2cc(-c3cc(-c4cc(Cl)cc(Cl)c4)nn3C(C)c3ccc(C(=O)NCCC(=O)O)cc3)ccc2c1", "note": "(centres undefined)", "Potency": "inactive"}
{"molecule": "CCCCC1CCC(c2nc(-c3ccncc3)no2)CC1", "note": "(centres undefined)", "Potency": "inactive"}
{"molecule": "CC(C)CCCCC(=O)N[C@@H](CO)C(=O)N[C@@H](CC(C)C)C(=O)[C@@]1(CO)CO1", "Potency": "inactive"}
{"molecule": "COc1ccc(NC(=O)c2ccc(-c3ccc(C(=N)N)cc3C)cc2)cc1N1CCN(C)CC1", "Potency": "inactive"}
{"molecule": "CC(C)(Cc1nc(-c2ccc(O)cn2)no1)C(=O)NC1=C(C(=O)O)CCCC1", "Potency": "inactive"}
{"molecule": "CCCN(CCc1ccsc1)C1CCc2c(O)cccc2C1", "note": "(centres undefined)", "Potency": "inactive"}
{"molecule": "CCn1c(=O)n([C@H]2CCCN(c3nccc(-c4cc5ccccc5o4)n3)C2)c2ccccc21", "Potency": "inactive"}
{"molecule": "CC(=O)OC1CC(C)(C(=O)O)CC2C3=CC(=O)C4C5(C)CCC(OC6OC(C(=O)O)C(O)C(O)C6OC6OC(C(=O)O)C(O)C(O)C6O)C(C)(C)C5CCC4(C)C3(C)CCC12C", "note": "(centres undefined)", "activity change, negative = cytotoxicity": "2.42% [at 11.6 µM]"}
{"molecule": "COC1=CC(=O)C=C(C)C12Oc1c(Cl)c(OC)cc(OC)c1C2=O", "note": "(centres undefined)", "Potency": "inactive"}
{"molecule": "O=C(Nc1ccn(Cc2ccc(O)cc2C(F)(F)F)n1)c1c(F)cccc1F", "Potency": "inactive"}
{"molecule": "Cc1cccc(N2CCN(C(=O)c3cc(S(=O)(=O)N(C)C)ccc3N3CCCC3)CC2)c1C", "Potency": "inactive"}
{"molecule": "COC(=O)c1ccnc(-c2cc(C(=O)Nc3ccc(C4(N)CC4)cc3)ccn2)c1", "Potency": "inactive"}
{"molecule": "COc1ccc(CCO[C@@H]2O[C@H](CO[C@H]3OC[C@](O)(CO)[C@H]3O)[C@@H](OC(=O)/C=C/c3ccc(O)c(O)c3)[C@H](O[C@@H]3O[C@@H](C)[C@H](O)[C@@H](O)[C@H]3O)[C@H]2O)cc1OC", "Potency": "inactive"}
{"molecule": "CC(C)(C)c1ccc(C(=O)Nc2cn3cc(-n4ccnc4)ccc3n2)cc1", "Potency": "inactive"}
{"molecule": "C[C@@H](NC(=O)C(=O)c1c[nH]c2ccc([N+](=O)[O-])cc12)c1ccccc1", "Potency": "inactive"}
{"molecule": "COc1ccc(NC(=O)c2ccc(-c3ccc(-c4nnc(C)o4)cc3C)cc2)cc1N1CCN(C)CC1", "Potency": "inactive"}
{"molecule": "C=C1C(=O)OC2CC(C)C(CCC(C)O)=CCC12", "note": "(centres undefined)", "Potency": "inactive"}
{"molecule": "CC(C)Nc1nc(Nc2ccccc2)nc(-c2ccccc2)n1", "Potency": "inactive"}
{"molecule": "O=C(NCCCNc1nc(Nc2cccc(CN3CCOCC3)c2)ncc1C1CC1)C1CCC1", "Potency": "inactive"}
{"molecule": "Cc1cc2c(N3CCCC3)nc(N3CCCC3)nc2n1C", "Potency": "inactive"}
{"molecule": "O=C(c1cc(Cc2n[nH]c(=O)c3ccccc23)ccc1F)N1CCCNCC1", "Potency": "inactive"}
{"molecule": "CCNC1(C(N)=O)CCN(c2ncnc3c2nc(-c2ccccc2Cl)n3-c2ccc(Cl)cc2)CC1", "Potency": "inactive"}
{"molecule": "CCCOc1ccc(S(=O)(=O)N2CCN(CCO)CC2)cc1-c1nc2c(CCC)cn(CC)c2c(=O)[nH]1", "Potency": "inactive"}
{"molecule": "CN1CCN(C2=Nc3ccccc3Nc3ccc(OS(=O)(=O)C(F)(F)F)cc32)CC1", "Potency": "inactive"}
{"molecule": "CCOc1ccc(CCNC(=O)c2cc3sc(Cl)cc3n2C)cc1OCC", "Potency": "inactive"}
{"molecule": "NS(=O)(=O)c1ccc(NC(=O)Nc2ccc(F)cc2)cc1", "Potency": "inactive"}
{"molecule": "O=C(Nc1cccnc1)c1cc(-c2ccnc(F)c2)ccc1OCc1ccccc1", "Potency": "inactive"}
{"molecule": "Cc1cc(C)c(-n2cc(C)c3c(Cl)nc(C)nc32)c(C)c1", "Potency": "inactive"}
{"molecule": "Cc1cc(C)c(S(=O)(=O)n2cc(C)cc2C)c(C)c1", "Potency": "inactive"}
{"molecule": "O=C(c1ccc(OC(F)F)c(C#Cc2ccccn2)c1)N1Cc2cccnc2C1", "Potency": "inactive"}
{"molecule": "CC1=C(C(=O)Nc2cc(Cl)ccc2Cl)C(c2ccco2)C2=C(CCCC2=O)N1", "note": "(centres undefined)", "Potency": "inactive"}
{"molecule": "COc1ccc2c(NC(=O)Nc3cccc(C(F)(F)F)n3)ccnc2c1", "Potency": "inactive"}
{"molecule": "CC[C@H](C)/C=C(C)/C=C/C1=CC2=CC(=O)[C@]3(C)OC(=O)[C@@H](C(C)=O)[C@@H]3C2=CO1", "Potency": "inactive"}
{"molecule": "C=C1C(=O)O[C@@H]2[C@H]1CC[C@H](C)[C@]1(CCC(=O)O1)C2(C)O", "note": "(some centres undefined)", "Potency": "inactive"}
{"molecule": "CN1CCN(c2ccc(-c3cccc(CN4CCOCC4)c3)cc2NC(=O)c2c[nH]c(=O)cc2C(F)(F)F)CC1", "Potency": "inactive"}
{"molecule": "CC(C)OC(=O)N1CCC(Oc2ncnc3c2cnn3-c2ccc(S(C)(=O)=O)cc2F)CC1", "Potency": "inactive"}
